From the supplement of paper PMC12340641

Legend:
[1] = biological target: IKZF1 (dCK*-IKZF1 fusion in HEK293FT) (UniProt Q13422); assay: inhibition of IKZF1 HTRF signal (DMSO = 0%, pomalidomide 10 uM = 100%); higher = lower IKZF1 protein level; details: compound concentration: 5 uM, overnight (~20 h)
Method in brief: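 After overnight treatment at 37 °C with 5 μM compound in single wells, HEK293FT cells (2000/well, 384-well) stably expressing an IKZF1 fusion were lysed for 30 min at room temperature. A commercial HTRF total-IKZF1 antibody kit was incubated with the lysate overnight, and the time-resolved FRET ratio at 665/620 nm was corrected for background. Data are given as percent inhibition of IKZF1 signal relative, on each plate, to vehicle and a reference degrader, set at 0% and 100% respectively.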

HEK293FT dCK*-only = assay: relative growth in counter assay (no AraC = 100%, AraC + DMSO = 0%); higher = more growth rescue independent of IKZF1; details: compound concentration: 5 uM; AraC concentration: 0.3 uM; overnight pretreatment + 4 days AraC
Method in brief: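 Counter assay in HEK293FT cells expressing dCK* alone (300/well, 384-well). Cells received 5 μM compound 2 h after seeding, then after overnight at 37 °C a nucleoside suicide substrate at 0.3 μM plus medium for 4 days. On day 5, Hoechst 33342-stained nuclei were counted by imaging. Relative growth was normalised per plate to wells without suicide substrate (100%) and substrate plus vehicle (0%).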

HEK293FT dCK*-IKZF1 = assay: relative growth recovery (pomalidomide 10 uM = 100%, DMSO = 0%); higher = more growth rescue (IKZF1 fusion degradation); details: compound concentration: 5 uM; AraC concentration: 0.3 uM; overnight pretreatment + 4 days AraC
Method in brief: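 HEK293FT cells stably expressing a dCK*-IKZF1 fusion (300/well, 384-well) received 5 μM compound 2 h after seeding. After overnight at 37 °C they received a nucleoside suicide substrate at 0.3 μM plus medium for 4 days. On day 5, Hoechst 33342-stained nuclei were counted by whole-well imaging. Growth recovery was normalised per plate to a reference degrader (100%) and vehicle (0%); values are means of duplicates run on different days.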

IKZF1 (dCK*-IKZF1 fusion in HEK293FT), sequence (Q13422 whole entry, looked up, the tested form may be a part): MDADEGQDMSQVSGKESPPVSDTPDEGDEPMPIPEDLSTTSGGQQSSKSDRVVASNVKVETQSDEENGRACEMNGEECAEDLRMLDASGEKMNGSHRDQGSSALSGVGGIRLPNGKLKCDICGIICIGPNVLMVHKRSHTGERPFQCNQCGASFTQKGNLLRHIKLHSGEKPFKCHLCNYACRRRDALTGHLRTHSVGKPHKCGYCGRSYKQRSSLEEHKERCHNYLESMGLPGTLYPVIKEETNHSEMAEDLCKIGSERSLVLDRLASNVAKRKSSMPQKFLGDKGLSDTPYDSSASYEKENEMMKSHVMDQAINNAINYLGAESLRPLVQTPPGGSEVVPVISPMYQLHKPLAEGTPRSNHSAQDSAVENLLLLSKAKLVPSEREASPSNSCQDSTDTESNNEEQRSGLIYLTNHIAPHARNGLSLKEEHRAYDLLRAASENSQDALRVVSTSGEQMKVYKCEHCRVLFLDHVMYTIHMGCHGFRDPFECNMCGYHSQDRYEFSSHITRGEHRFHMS

Compound | inhibition of IKZF1 HTRF signal [1] | relative growth in counter assay (HEK293FT dCK*-only) | relative growth recovery (HEK293FT dCK*-IKZF1)
CCOc1ccc2nc3cc(N)ccc3c(N)c2c1 | -16.3% | -23.6% | -6.36%
CC(C)(N)c1nc(-c2ccc(OC(F)(F)F)cc2)c[nH]1 | -29.8% | 5.76% | -3.6%
CC(C)(C)C1=CC=C(CN(C)[C@H](C(N[C@H]([C@](NC(C)(C)C)=O)CC2=CC=C(OCC3=CC=CC=C3)C=C2)=O)CC(C)C)C=C1 | -24.5% | 1.14% | -2.38%
CNCC(O)c1ccc(O)c(O)c1 (racemic) [DL-Adrenaline] | 10.3% | -3.86% | -4.26%
Nc1nc2c(ccc3ccccc32)s1 | -31% | 4.08% | 0.375%
CCCS(=O)c1ccc2nc(NC(=O)OC)[nH]c2c1 (stereo unspecified) [Albendazole Oxide (Ricobendazole)] | 24.3% | -7.11% | -2.83%
C=C1C(=O)O[C@H]2[C@H]1CC/C(C)=C\CC[C@@]1(C)O[C@@H]21 [Parthenolide ((-)-Parthenolide)] | -18.3% | -33.7% | -11.6%
Oc1c(CN2CCCC2)cc(COCc2ccccc2)c2cccnc12 | -11.1% | -34.9% | -13.4%
COC(=O)c1c(C)[nH]c(C)c1C(=O)c1ccccc1Cc1ccccc1 | -37.4% | 36.9% | 66.8%
Clc1ccc(CSC(Cn2ccnc2)c2ccc(Cl)cc2Cl)cc1 (stereo unspecified) | -35.5% | -4.03% | -1.39%
CN(C)c1ccc(/C=C2\C(=O)Nc3ccccc32)cc1 | -36.5% | -9.78% | 2.52%
COc1ccccc1NC(=O)OCC1CCN(C(=O)OC(C)(C)C)CC1 | -21.9% | -0.54% | 0.27%
CCCNC(=O)NS(=O)(=O)c1ccc(Cl)cc1 | -35.8% | -2.41% | 1.51%
O=C(O)c1ccccc1-c1c2cc(I)c(=O)c(I)c-2oc2c(I)c(O)c(I)cc12 | 23.2% | -0.87% | -1.36%
COC(=O)Nc1nc2ccc(C(=O)c3ccccc3)cc2[nH]1 | -12.9% | -32.6% | -10.6%
O=c1oc2c(O)c(O)cc3c(=O)oc4c(O)c(O)cc1c4c23 | 5.6% | -6.38% | -3%
C=CC(=O)Nc1cccc(Oc2nc(Nc3ccc(N4CCN(C)CC4)cc3)ncc2Cl)c1 | 23.4% | -29.5% | -9.69%
Nc1ncn([C@@H]2O[C@H](CO)C(O)C2O)c(=O)n1 (stereo partly specified) [Azacitidine] | -5.73% | 4.37% | -3.45%
Oc1cccc2cc3cccc(O)c3c(O)c12 [dithranol] | -46.9% | 3.52% | -0.86%

Compound | inhibition of IKZF1 HTRF signal [1] | relative growth in counter assay (HEK293FT dCK*-only) | relative growth recovery (HEK293FT dCK*-IKZF1)
COCCN(C(=O)c1cc(OC)c(OC)c(OC)c1)c1nc(-c2ccccc2)cs1 [eact] | -41.3% | -0.03% | -1.76%
Nc1ncnc2c1c(-c1cnc3[nH]ccc3c1)nn2C1CCCC1 | -13.8% | -33.6% | -11.3%
C=C1C(=O)O[C@H]2[C@H]1CC/C(C)=C/CC[C@@]1(C)O[C@@H]21 [parthenolide] | -47.4% | -33% | -10.5%
COC(=O)Nc1nc2ccc(S(=O)c3ccccc3)cc2[nH]1 (stereo unspecified) | 5.34% | -12.6% | -3.6%
Clc1ccc2c(NCCNc3ccnc4cc(Cl)ccc34)ccnc2c1 | -19.4% | -2.86% | -1.39%
Clc1ccc2c(N3CCN(CCCN4CCN(c5ccnc6cc(Cl)ccc56)CC4)CC3)ccnc2c1 | 17% | 3.87% | -1.17%
CN1CCN(CCCN2c3ccccc3Sc3ccc(Cl)cc32)CC1 | -26.7% | 4.19% | 1.47%
CCOC(=O)Nc1ccc2c(c1)N(C(=O)CN(C)C)c1ccccc1CC2 [Tiracizine] | 1.99% | 0.34% | -0.145%
CC(C)/N=c1/cc2n(-c3ccc(Cl)cc3)c3ccccc3nc-2cc1Nc1ccc(Cl)cc1 [Clofazimine] | 6.09% | 3.02% | -0.03%
CN(C)c1ccc2c(c1)Sc1cc(N(C)C)ccc1N2.CS(=O)(=O)O [Leucomethylene blue (Mesylate)] | -24.1% | -19.7% | -10.3%
C=C1/C(=C\C=C2/CCC[C@]3(C)[C@@H]([C@H](C)CCCC(C)(C)O)CC[C@@H]23)C[C@@H](O)C[C@@H]1O [Calcitriol] | -12.4% | -0.18% | -0.98%
Cc1cc(C)nc(NS(=O)(=O)c2ccc(N)cc2)n1 | -24.1% | 2.2% | -1.69%
O=C1Nc2c(ccc(Cl)c2Cl)C1=NO | -26.5% | -8.31% | -2.38%
O=C1Nc2cc(Br)ccc2/C1=C1/Nc2ccccc2/C1=N\O [3-inhibitor] | -34.6% | -10.1% | -4.43%
CN(Cc1cnc2nc(N)nc(N)c2n1)c1ccc(C(=O)NC(CCC(=O)O)C(=O)O)cc1 (stereo unspecified) [Methotrexate] | -46% | -30.3% | -9.97%
COc1cc([C@@H]2c3cc4c(cc3[C@@H](O[C@@H]3O[C@@H]5CO[C@@H](C)O[C@H]5[C@H](O)[C@H]3O)[C@H]3COC(=O)[C@H]23)OCO4)cc(OC)c1O [Etoposide] | -29.2% | -34.7% | -12.5%
CC[C@H](C)[C@H]1O[C@]2(CC[C@@H]1C)C[C@@H]1C[C@@H](C/C=C(\C)[C@@H](O[C@H]3C[C@H](OC)[C@@H](O[C@H]4C[C@H](OC)[C@@H](O)[C@H](C)O4)[C@H](C)O3)[C@@H](C)/C=C/C=C3\CO[C@@H]4[C@H](O)C(C)=CC(C(=O)O1)[C@]34O)O2 (stereo partly specified) [Ivermectin] | -28.1% | -2.12% | 0.635%
Cc1cc(C)c(C2=NOC3C4CCC(C4)C23)c(C)c1 (stereo unspecified) | -34% | 1.92% | -0.34%
